Results: PubChem BioAssay (NCATS)
Results filed as inconclusive are left out. The source made the active and inactive calls. Unless noted, calls follow the shape of the dose curve; as a rule, active = well fitted curve in the direction sought with a large enough effect; inconclusive = small, poorly fitted or top-dose-only effect, or another doubt; inactive = no such curve, though single readings can be large; an effect the other way counts as inactive or inconclusive.

Experiments:
[1] = qHTS Assay for Identification of Small Molecule Antagonists for NFkB Signaling Pathway (AID 895; active = well fitted inhibition curve with a large enough effect in the signal ratio, with a control signal flat, not every such curve was filed as active; the % refers to the signal ratio; also: potency is read from the fitted curve at half-maximal effect)
In short: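 ME-180 NFkB-bla cells (beta-lactamase under NFkB response element), plated overnight, treated with compound then 10 pM TNF alpha (about EC50) for 5 hrs at 37 C. LiveBLAzer FRET read at 460/530 nm emission, 405 nm excitation.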

[2] = molecular target: Cytochrome P450 2C19 (Homo sapiens) (UniProt P33261); assay: qHTS Assay for Inhibitors and Substrates of Cytochrome P450 2C19 (AID 899); also: nearly all actives have a fitted effect of over 60% in size; also: potency is read from the fitted curve at half-maximal effect
Sequence of Cytochrome P450 2C19 (Homo sapiens) (P33261 whole entry, looked up): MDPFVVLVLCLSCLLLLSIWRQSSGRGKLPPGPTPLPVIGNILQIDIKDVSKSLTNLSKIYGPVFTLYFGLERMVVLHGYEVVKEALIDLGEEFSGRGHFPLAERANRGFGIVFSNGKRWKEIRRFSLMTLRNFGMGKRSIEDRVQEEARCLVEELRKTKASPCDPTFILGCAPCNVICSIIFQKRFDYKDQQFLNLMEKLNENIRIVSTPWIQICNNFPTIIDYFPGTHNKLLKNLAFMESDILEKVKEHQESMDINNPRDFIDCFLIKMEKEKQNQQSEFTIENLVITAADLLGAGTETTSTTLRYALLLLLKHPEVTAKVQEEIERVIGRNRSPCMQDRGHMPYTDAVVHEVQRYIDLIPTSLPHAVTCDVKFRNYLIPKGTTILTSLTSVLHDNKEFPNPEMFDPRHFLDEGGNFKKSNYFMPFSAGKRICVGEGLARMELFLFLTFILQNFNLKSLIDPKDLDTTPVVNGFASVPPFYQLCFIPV
In short: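 Signal comes from luciferase acting on luciferin released by CYP2C19-mediated hydroxylation of Luciferin-H EGE, 10uM (KM). Assay mix: 5nM enzyme, 50mM KPO4; 60 min at 37C with NADPH regeneration. Data normalized against 57uM ketoconazole.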

[3] = molecular target: Muscarinic acetylcholine receptor M1 (Rattus norvegicus) (UniProt P08482); assay: qHTS Assay for Antagonists of Acetylcholine Muscarinic M1 Receptor: Measurement of IP-One Response (AID 944); also: nearly all actives have a fitted effect of over 75% in size; also: potency is read from the fitted curve at half-maximal effect
Sequence of Muscarinic acetylcholine receptor M1 (Rattus norvegicus) (P08482 whole entry, looked up): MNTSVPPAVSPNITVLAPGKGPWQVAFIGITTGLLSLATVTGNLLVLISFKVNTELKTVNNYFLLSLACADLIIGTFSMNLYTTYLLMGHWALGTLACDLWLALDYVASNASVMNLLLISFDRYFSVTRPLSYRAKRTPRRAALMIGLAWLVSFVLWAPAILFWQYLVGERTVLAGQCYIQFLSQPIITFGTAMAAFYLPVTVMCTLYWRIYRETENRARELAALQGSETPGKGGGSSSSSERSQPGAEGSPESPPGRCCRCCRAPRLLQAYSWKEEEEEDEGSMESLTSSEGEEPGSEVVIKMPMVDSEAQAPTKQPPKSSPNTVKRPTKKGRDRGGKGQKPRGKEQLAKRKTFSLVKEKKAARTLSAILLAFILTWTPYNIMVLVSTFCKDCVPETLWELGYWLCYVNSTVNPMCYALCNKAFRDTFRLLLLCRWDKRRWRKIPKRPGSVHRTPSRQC
In short: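 Steps: plate transfected CHO-M1 cells overnight; add test compound, 10 min; add carbachol (200 nM, EC80) in stimulation buffer with LiCl; incubate 30 min; add labelled IP1 tracer and anti-IP1 antibody in lysis buffer; read HTRF after 10 min.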

[4] = molecular target: Pyruvate kinase (Leishmania mexicana) (UniProt Q27686); assay: qHTS Validation Assay for Inhibitors of Leishmania Mexicana Pyruvate Kinase (AID 945); also: potency is read from the fitted curve at half-maximal effect
Sequence of Pyruvate kinase (Leishmania mexicana) (Q27686 2-499 E452W): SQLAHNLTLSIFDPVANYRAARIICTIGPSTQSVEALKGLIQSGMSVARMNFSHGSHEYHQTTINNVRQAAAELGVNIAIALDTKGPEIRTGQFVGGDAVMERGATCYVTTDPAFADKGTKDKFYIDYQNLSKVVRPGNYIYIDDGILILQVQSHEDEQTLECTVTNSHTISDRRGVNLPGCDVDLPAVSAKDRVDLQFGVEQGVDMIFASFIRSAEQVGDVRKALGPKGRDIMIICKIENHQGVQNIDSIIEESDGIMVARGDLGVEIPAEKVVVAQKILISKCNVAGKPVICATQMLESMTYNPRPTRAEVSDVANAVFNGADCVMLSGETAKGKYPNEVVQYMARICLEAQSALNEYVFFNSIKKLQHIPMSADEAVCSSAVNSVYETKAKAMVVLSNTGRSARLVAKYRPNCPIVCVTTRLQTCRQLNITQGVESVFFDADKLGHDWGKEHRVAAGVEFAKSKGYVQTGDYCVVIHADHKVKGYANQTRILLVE
In short: (§1)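 An endpoint luciferase assay: 0.2 nM LmPYK E451W turns over 0.5 mM PEP with 0.1 mM ADP for 1 h at room temperature, pH 7.2, before PKLight addition. Values are normalized to DMSO-only wells.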

[5] = molecular target: Pyruvate kinase PKM (Homo sapiens) (UniProt P14618); assay: qHTS Assay for Activators of Human Muscle Pyruvate Kinase (AID 954; active = well fitted curve in the direction sought with a large enough effect, not every such curve was filed as active)
Sequence of Pyruvate kinase PKM (Homo sapiens) (P14618 whole entry, looked up): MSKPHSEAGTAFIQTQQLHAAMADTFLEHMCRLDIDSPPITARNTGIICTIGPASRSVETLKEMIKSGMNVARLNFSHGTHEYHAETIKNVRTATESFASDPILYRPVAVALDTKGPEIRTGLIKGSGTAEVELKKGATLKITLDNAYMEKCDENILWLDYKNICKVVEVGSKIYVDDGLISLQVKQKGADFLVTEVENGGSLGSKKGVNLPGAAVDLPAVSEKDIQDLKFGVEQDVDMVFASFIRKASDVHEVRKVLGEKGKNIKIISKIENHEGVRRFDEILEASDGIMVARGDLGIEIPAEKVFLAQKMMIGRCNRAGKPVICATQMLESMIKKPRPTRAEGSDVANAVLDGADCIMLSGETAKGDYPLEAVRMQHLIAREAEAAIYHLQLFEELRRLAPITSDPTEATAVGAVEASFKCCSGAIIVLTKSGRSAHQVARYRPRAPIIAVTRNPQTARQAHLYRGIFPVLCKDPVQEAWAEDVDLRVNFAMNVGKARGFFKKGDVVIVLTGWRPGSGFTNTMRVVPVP
In short: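 Enzyme was run at intermediate activity so both inhibitors and activators could be detected. ATP formed from ADP and PEP by 0.1 nM human PKM2 during a 1 h room-temperature incubation was quantified by coupled luciferase luminescence.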

[6] = qHTS Assay for Identification of Small Molecule Agonists for Thrombopoietin (TPO) Signaling Pathway (AID 917); also: potency is read from the fitted curve at half-maximal effect
In short: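 Murine Ba/F3 cells stably expressing human TPO receptor and a Glycoprotein IIb promoter–luciferase reporter were IL-3-starved overnight, then treated with compounds plus TPO (26 pM final, its EC50) for 24 hrs at 37 C; luminescence was read.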

[7] = molecular target: Muscarinic acetylcholine receptor M1 (Rattus norvegicus) (UniProt P08482); assay: qHTS Assay for Antagonists of Acetylcholine Muscarinic M1 Receptor: Kinetic Measurement of Intracellular Calcium Response (AID 943); also: nearly all actives have a fitted effect of over 75% in size; also: potency is read from the fitted curve at half-maximal effect
In short: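 Intracellular calcium flux, recorded with Fluo-4 in a kinetic plate reader, served as signal; the response to carbachol at EC80 (100 nM final) was taken as maximal over minimal fluorescence after a 10 min compound pre-incubation in rat M1-CHO cells.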

[8] = Confirmation and Secondary Assay for Modulators of Hemoglobin Beta Chain Splicing at IVS2 654 locus (AID 910);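 also: HeLa cells stably carrying EGFP split by mutant beta-globin IVS2-654 intron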
In short: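 HeLa cells stably expressing EGFP interrupted by β-globin IVS2-654 intron, seeded overnight in Opti-MEM/2% FCS, then treated 2 days at 37 °C. Restored splicing read as total peak GFP intensity per well by laser scanning cytometry (488 nm excitation, 500–520 nm emission); 500 nM antisense PNA as control.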

[9] = Confirmation and Secondary Assay for Modulators of Hemoglobin Beta Chain Splicing at IVS2 705 locus (AID 930);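 also: HeLa cells stably expressing the EGFP-705 splicing reporter; GFP fluorescence per well restored by corrected splicing of the IVS2-705 intron in EGFP; series mostly up to about 46 µM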
In short: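 Per-well GFP, captured at 1 x 8 µm resolution with 488 nm excitation, served as the read-out for HeLa EGFP-705 cells incubated 2 days with test compound versus DMSO.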

[10] = molecular target: Pyruvate kinase (Leishmania mexicana) (UniProt Q27686); assay: qHTS Validation Assay for Activators of Leishmania Mexicana Pyruvate Kinase (AID 959)
In short: as §1

[11] = molecular target: Pyruvate kinase PKM (Homo sapiens) (UniProt P14618); assay: qHTS Assay for Inhibitors of Human Muscle Pyruvate Kinase (AID 958)
In short: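 Human PKM2 activity is measured as ATP generation, detected by luciferase-coupled luminescence. The enzyme (0.1 nM) acts on 0.5 mM PEP and 0.1 mM ADP for 1 h at ambient temperature; data are normalized to uninhibited and full-inhibition wells.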

Measured: Potency

CCCCCCN(CCCCCC)C(=O)Cc1c(-c2ccc(F)cc2)[nH]c2ccccc12
inactive: [1] | [3] | [4] | [5]
active: [2] 3.98 µM

COc1cc2c(CCNC(C)=O)c[nH]c2cc1O
inactive: [1] | [6] | [7] | [3] | [4] | [5]

CCCn1c(=O)c2[nH]c(C3CCCC3)nc2n(CCC)c1=O
not listed: [7] | [10] | [11]
inactive: all other assays above

CSC(=N)N
inactive: [1] | [6] | [7] | [3] | [4] | [5]
active: [2] 0.631 µM

NCCS(=O)O
not listed: [8] | [9] | [10] | [11]
inactive: all other assays above

O=[N+]([O-])c1cccc2cn[nH]c12
not listed: [7] | [10] | [11]
inactive: all other assays above

O=C(O)c1cc(=O)cc(C(=O)O)[nH]1
active: [1] 3.55 µM
inactive: [6] | [3] | [4] | [5]

O=C(O)/C(=C/c1c(C(=O)O)[nH]c2cc(Cl)cc(Cl)c12)c1ccccc1
inactive: [1] | [6] | [7] | [3] | [4] | [5]

O=C1Nc2ccc(I)cc2/C1=C/c1cc(Br)c(O)c(Br)c1
active: [1] 8.91 µM
inactive: [6] | [7] | [4] | [5]

O=C1NC(=O)c2cc(Nc3ccccc3)c(Nc3ccccc3)cc21
inactive: [3] | [4] | [5]
active: [1] 10 µM

CCN(CC)CCOC(=O)c1cc(Cl)c(N)cc1OC
inactive: [1] | [6] | [3] | [4] | [5]

COc1ccc(CCN(C)CCc2ccc(OC)c(OC)c2)cc1OC
inactive: [1] | [6] | [4] | [5]

CN(C)S(=O)(=O)c1ccc2c(c1)/C(=C/c1cc3c([nH]1)CCCC3)C(=O)N2
active: [1] 1.58 µM
inactive: [6] | [7] | [4] | [5]

O=C(O)C1=CCCN(CCON=C(c2ccccc2)c2ccccc2)C1
inactive: [1] | [6] | [3] | [4] | [5]

Nc1ccc(-c2nc3ccc(-c4nc5ccc(N)cc5[nH]4)cc3[nH]2)cc1
active: [1] 1.12 µM
inactive: [6] | [3] | [5] | [10]

CCN(c1nc(N)c(C(=O)N=C(N)N)nc1Cl)C(C)C
inactive: [1] | [3] | [4] | [5]

COc1ccccc1N1CCN(CCCNc2c(C)c(=O)n(C)c(=O)n2C)CC1
inactive: [1] | [6] | [4] | [5]

Cc1nc(N=Nc2ccc(S(=O)(=O)O)cc2S(=O)(=O)O)c(COP(=O)(O)O)c(C=O)c1O
inactive: [1] | [7] | [3] | [4] | [5]
active: [10] 3.98 µM

CCCC(=O)NCCc1c2n(c3ccc(OC)cc13)CCCc1ccccc1-2
inactive: [1] | [3] | [4] | [5]

Nc1ccc(-c2ccc3ccccc3n2)cc1
inactive: [1] | [3] | [5] | [10]
active: [4] 12.6 µM | [11] 12.6 µM

CNCCNS(=O)(=O)c1cccc2cnccc12
active: [1] 10 µM
inactive: [6] | [7] | [3] | [4] | [5]

C[N+](C)(C)CC=O
inactive: [1] | [6] | [3] | [4] | [5]

NOCC(=O)O
inactive: [1] | [7] | [4] | [5]

N#Cc1cc2nc(O)c(O)nc2cc1[N+](=O)[O-]
active: [10] 25.1 µM
inactive: [1] | [6] | [7] | [3] | [4] | [5]

C[C@](Cc1ccc(O)c(O)c1)(NN)C(=O)O
inactive: [2]

Cc1ccc2c(c1)C(N1CCN(C)CC1)=Nc1cccnc1N2
active: [1] 11.2 µM | [7] 0.0355 µM | [3] 0.0794 µM
inactive: [6] | [4] | [5]

Cc1nc(N=Nc2cc(S(=O)(=O)O)c3cc([N+](=O)[O-])cc(S(=O)(=O)O)c3c2)c(COP(=O)(O)O)c(C=O)c1O
inactive: [1] | [3] | [4] | [5]

C=CC[C@H](N)C(=O)O
inactive: [1] | [7] | [3] | [4] | [5]

Clc1nccc2c1ccc1ccccc12
inactive: [1] | [6] | [4] | [5]

CC[N+](CC)(CC)CC(=O)Nc1c(C)cccc1C
inactive: [1] | [6] | [4] | [5]

COc1cc(N)c(Cl)cc1C(=O)OCCN1CCCCC1
inactive: [1] | [6] | [4] | [5]

C=C1C(=O)O[C@@H]2[C@H]3O[C@]3(C)CCC=C(C)CC[C@@H]12
inactive: [2]

O=C(O)C1CCNCC1
inactive: [1] | [6] | [3] | [4] | [5]

NC(=Nc1ccccc1)NC(=O)c1nc(Cl)c(N)nc1N
active: [1] 7.94 µM | [6] 2.51 µM
inactive: [4] | [5]

c1ccc2nc(C3=NCCN3)ccc2c1
inactive: [1] | [6] | [4] | [5]

CCC(=O)N1CCN(C(=O)c2ccccc2)CC1
inactive: [1] | [6] | [7] | [4] | [5]

NS(=O)(=O)c1cccc2c1c([N+](=O)[O-])cc1nc(O)c(O)nc12
inactive: [1] | [6] | [7] | [3] | [4] | [11]

N#CC(C#N)=C(N)/C(C#N)=C/c1ccc(O)cc1
inactive: [1] | [6] | [7] | [3] | [4] | [5]

C=CCn1c(=O)c2c(nc(-c3ccc(S(=O)(=O)O)cc3)n2C)n(C)c1=O
inactive: [1] | [6] | [7] | [4] | [5]
